Source: PubChem BioAssay (NCATS)
Records with an inconclusive call do not appear. Calls of active or inactive are those of the source. Calls follow the shape of the dose curve; as a rule, active = well fitted inhibition curve with a large enough effect; inconclusive = small, poorly fitted or top-dose-only effect; inactive = flat fitted curve, though single readings scatter.

assay: Primary qHTS for inhibitors of nuclear receptor binding SET domain protein 2 (NSD2) in an isogenic RCH-ACV NSD2 p.E1099K mutant (9B) (AID 1645876); conditions: RCH-ACV (leukaemia line) NSD2 E1099K (9B) viability, CellTiter-Glo, 72 h; series mostly up to 44.9 µM; activity change, negative = viability loss: at the top concentration; also: nearly all actives have a fitted effect of over 70% in size
% is scaled to controls: 0 for no effect and ±100 for the full control effect; potency is read from the fitted curve at half-maximal effect.

SMILES | activity change, negative = viability loss | Potency | outcome
CC1=CC(=O)C2C(C)(C)CC(O)CC2(C)C1CO (stereo not drawn) | 2.42% (inactive) | – | –
NC(Cc1c[nH]c2ccccc12)C(=O)NC(CCC(=O)O)C(=O)O (stereo not drawn) | -9.45% (inactive) | – | –
COc1cc2c(cc1O)CCN[C@]21CS[C@@H]2c3c(OC(C)=O)c(C)c4c(c3[C@H](COC1=O)N1[C@@H]2[C@H]2c3c(cc(C)c(OC)c3O)C[C@@H]([C@@H]1O)N2C)OCO4 | – | 1.7 nM (active) | –
CC1CC(O)CC(C)(C)C1(O)CCO (stereo not drawn) | – | – | inactive [at 91.9 µM]
O=C(NCC(=O)N1CC[C@H](NC2CCC(O)(c3ccc(-c4ncccn4)cn3)CC2)C1)c1cccc(C(F)(F)F)c1 (stereo partly drawn) | -3.25% (inactive) | – | –
CC(O)(CC(=O)O)CC(=O)O[C@@H]1[C@@H](O)[C@H](OCCc2ccccc2)O[C@H](CO)[C@H]1O (stereo partly drawn) | 3.53% [at 17.3 µM] (inactive) | – | –
C/C=C/C=C/C=C/C(=O)O[C@@H]1[C@@H](OC)C2=C(C(=O)N(C(C)C(=O)O)C2)[C@@]2(C)CCCC(C)(C)[C@H]12 (stereo partly drawn) | 2.77% [at 17.3 µM] (inactive) | – | –
O=C(/C=C/c1ccc(O)cc1)OCC1=C[C@@H](O)[C@@H]2C=CO[C@@H](O[C@@H]3O[C@H](CO)[C@@H](O)[C@H](O)[C@H]3O)[C@H]12 | 4.25% [at 17.3 µM] (inactive) | – | –
CCn1nnnc1NCc1ccc(C(C)C)cc1 | -5.28% (inactive) | – | –
CC1(C)CCCC2(C)C1C(O)C=C(CO)C2(O)C(=O)O (stereo not drawn) | 0.967% (inactive) | – | –
CC1(C)O[C@]23C[C@H]1C[C@H](OC(=O)c1ccoc1)[C@]2(C)[C@@H](OC(=O)c1ccoc1)CCC3(C)O (stereo partly drawn) | 3.28% [at 17.3 µM] (inactive) | – | –
C=CCc1ccc(O[C@@H]2O[C@H](CO[C@@H]3O[C@H](CO)[C@@H](O)[C@H](O)[C@H]3O)[C@@H](O)[C@H](O)[C@H]2O)c(O)c1 | -10.2% [at 17.3 µM] (inactive) | – | –
NC(=O)[C@H]1CCCCc2c1[nH]c1ccc(Cl)cc21 | -9.31% [at 17.3 µM] (inactive) | – | –
C(#Cc1cccc(CN2CCOCC2)c1)CCN1CCCCC1 | – | – | inactive
COc1ccc(/C=C/C(=O)O[C@H]2[C@@H]3C=CO[C@@H](O[C@@H]4O[C@H](CO)[C@@H](O)[C@H](O)[C@H]4O)[C@@H]3[C@@]3(CO)O[C@@H]23)cc1O | – | – | inactive [at 17.3 µM]
c1ccc(C(OC2CCN(CCCc3nn[nH]n3)CC2)c2ccccc2)cc1 | 1.47% (inactive) | – | –
C[C@@H]1CCN(C(=O)CC#N)C[C@@H]1N(C)c1ncnc2[nH]ccc12 | 7.32% (inactive) | – | –
CC(C)CNC(=O)/C=C/CCCCc1ccc2c(c1)OCO2 | -5.25% (inactive) | – | –
CC(=O)N[C@H]1CCN(c2ccc(C3=NOC(CN[S+](=O)([O-])C(C)C)C3)cc2F)C1 (stereo partly drawn) | -21.7% (inactive) | – | –
C=C1CC[C@H]2[C@@H](/C=C(\C)C(=O)[C@@]3(OC(C)=O)C[C@H](C)[C@H](OC(C)=O)[C@@H]3[C@H]1OC(C)=O)C2(C)C | -16.4% [at 17.3 µM] (inactive) | – | –
C/C(=C/CO)CC[C@@H]1[C@@]2(C)CCC[C@](C)(C(=O)O)C2CC[C@@]1(C)O (stereo partly drawn) | 1.86% (inactive) | – | –
CC1CCC2(NC1)OC1C(=O)C3C4CCC5CC(O[C@@H]6O[C@H](CO)[C@@H](O)[C@H](O)[C@H]6O[C@@H]6O[C@@H](C)[C@H](O)[C@@H](O)[C@H]6O)CCC5(C)C4CCC3(C)C1C2C (stereo partly drawn) | -21.9% [at 17.3 µM] (inactive) | – | –
COC12CC3C(C(C)C1=CC(=O)O2)C(O)C(OC(C)=O)C1C(C)(C)C(OC(C)=O)CCC31C (stereo not drawn) | – | – | inactive [at 17.3 µM]
COc1ccc2cc(OCC3(C(=O)O)CN(C(=O)c4ccc(F)cc4)C3)ccc2c1 | – | – | inactive
CC(C)=CCCC1(C)Oc2cc3c(c4c2C2C(O4)C(C)(O)CCC21)CN(C(CCC(=O)O)C(=O)O)C3=O (stereo not drawn) | -10.2% [at 17.3 µM] (inactive) | – | –
C[C@@H]1O[C@@H](O[C@H]2[C@H](O)[C@@H](O)[C@H](OC[C@H]3O[C@@H](OC(=O)[C@]45CCC(C)(C)C[C@H]4C4=CCC6[C@@]7(C)C[C@H](O)[C@H](O[C@@H]8O[C@H](CO)[C@@H](O)[C@H](O)[C@H]8O)[C@@](C)(C(=O)O)C7CC[C@@]6(C)[C@]4(C)CC5)[C@H](O[C@@H]4O[C@H](CO)[C@@H](O)[C@H](O)[C@H]4O)[C@@H](O)[C@@H]3O)O[C@@H]2CO)[C@H](O)[C@H](O)[C@H]1O (stereo partly drawn) | -12.2% [at 9.23 µM] (inactive) | – | –
C[C@@H](Nc1cc(NS(=O)(=O)N2CCC2)nc(SCc2cccc(F)c2F)n1)[C@@H](O)CO | – | – | inactive
C[C@@H]1O[C@@H](O[C@@H]2[C@@H](O)[C@@H](O)[C@H](O[C@@H]3[C@@H](O)[C@@H](O[C@]4(CO)O[C@H](CO)[C@@H](O)[C@@H]4OC(=O)/C=C/c4ccc(O)cc4)O[C@H](CO)[C@H]3OC(=O)/C=C/c3ccc(O)cc3)O[C@H]2C)[C@H](O)[C@H](O)[C@H]1O | – | – | inactive [at 9.23 µM]
